Data from article PMC4336329 (PLoS ONE, 2015).
In all, about 310,000 compounds went through this assay and about 14,000 (4.5%) showed an effect of 50% or more. Effects have a minus sign here. Many of the other results were omitted from the sample, so strong results are more common in it than they were.

What follows are compounds tested against human ether-à-go-go-related gene (hERG) potassium channel (human, UniProt Q12809) (assay: primary screen, population patch clamp on CHO cells stably expressing hERG; higher = less effect of the substance).
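Also: peak tail current of the secondary pulse compared with the same well before compound.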

human ether-à-go-go-related gene (hERG) potassium channel, sequence (Q12809 whole entry, looked up): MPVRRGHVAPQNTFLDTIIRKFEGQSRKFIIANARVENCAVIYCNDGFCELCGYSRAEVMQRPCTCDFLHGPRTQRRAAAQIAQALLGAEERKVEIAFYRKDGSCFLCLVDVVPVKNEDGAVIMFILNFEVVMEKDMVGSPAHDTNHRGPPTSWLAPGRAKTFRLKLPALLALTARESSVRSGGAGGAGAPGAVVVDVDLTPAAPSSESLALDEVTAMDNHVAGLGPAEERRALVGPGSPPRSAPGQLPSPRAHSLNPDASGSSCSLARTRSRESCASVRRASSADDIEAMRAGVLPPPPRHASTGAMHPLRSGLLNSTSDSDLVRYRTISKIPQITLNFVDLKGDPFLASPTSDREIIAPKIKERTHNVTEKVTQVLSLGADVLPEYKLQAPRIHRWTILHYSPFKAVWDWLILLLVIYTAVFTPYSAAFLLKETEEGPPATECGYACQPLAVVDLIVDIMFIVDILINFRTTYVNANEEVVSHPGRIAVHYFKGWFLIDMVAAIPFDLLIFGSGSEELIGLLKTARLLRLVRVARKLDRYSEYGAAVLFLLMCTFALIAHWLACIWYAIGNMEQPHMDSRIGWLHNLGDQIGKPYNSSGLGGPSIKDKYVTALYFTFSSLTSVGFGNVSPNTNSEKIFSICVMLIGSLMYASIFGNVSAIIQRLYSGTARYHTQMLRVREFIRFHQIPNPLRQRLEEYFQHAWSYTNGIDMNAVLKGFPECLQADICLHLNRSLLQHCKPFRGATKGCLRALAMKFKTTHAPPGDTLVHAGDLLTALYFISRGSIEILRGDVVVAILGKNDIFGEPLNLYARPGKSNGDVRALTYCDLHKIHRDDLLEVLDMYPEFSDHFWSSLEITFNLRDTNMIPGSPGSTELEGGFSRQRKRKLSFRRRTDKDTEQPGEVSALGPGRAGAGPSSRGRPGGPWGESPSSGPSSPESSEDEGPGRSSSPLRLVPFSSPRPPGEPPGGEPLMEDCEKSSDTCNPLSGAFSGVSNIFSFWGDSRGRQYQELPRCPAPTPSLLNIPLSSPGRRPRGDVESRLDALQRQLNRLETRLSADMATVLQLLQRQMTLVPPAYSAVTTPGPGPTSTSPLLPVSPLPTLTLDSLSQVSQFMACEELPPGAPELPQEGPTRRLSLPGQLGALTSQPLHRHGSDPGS

| Structure (SMILES) | hERG current change (%, negative = inhibition) at 10uM [%] |
| --- | --- |
| COCCNC(=O)c1onc(CSc2ccccc2)c1C(=O)O | 7.09 |
| Cc1ccc(NC2CCCN(C(=O)CCc3ccncc3)C2)cc1C (centres unmarked) | -24.5 |
| O=C(COc1ccccc1Cl)Nc1ccc(CN2CCCCC2)cc1 | -33.7 |
| OCC1(Cc2ccccc2)CCN(Cc2cc3ccccc3o2)CC1 | -51.7 |
| Cc1ccc(-c2noc(CCC(=O)NCCCN3CCN(c4ccc(F)cc4)CC3)n2)cc1 | -66.8 |
| O=C(Nc1cccc(Cl)c1)OC1CCCCc2cccnc21 (centres unmarked) | 4.75 |
| O=C(CN1CCN(S(=O)(=O)c2ccccc2)CC1)Nc1ccc2c(c1)OCO2 | -44.1 |
| Fc1cccc(CNc2ncnc3ccc(-c4ccc5c(c4)OCO5)cc23)c1 | -31 |
| CN(CCN1CCOCC1)C(=O)CC1C(=O)NCCN1Cc1ccccc1F (centres unmarked) | 12 |
| CC1Oc2cc3c(-c4c(O)cc(O)c5c(O)c6c(cc45)OC(C)C(C)C6=O)c(O)cc(O)c3c(O)c2C(=O)C1C (centres unmarked) | 10.8 |
| CC(NC(=O)c1cccc(S(=O)(=O)N2CCc3ccccc32)c1)c1ccco1 (centres unmarked) | -48 |
| CCOc1ccc(OCC)c(NC(=O)C2CCCN2S(=O)(=O)c2cccc3cccnc23)c1 (centres unmarked) | -4.43 |
| Cc1ccc(-n2c(SCC(N)=O)nnc2-c2ccccn2)cc1C | 8.79 |
| CCN(CC)S(=O)(=O)c1ccc(N2CCCCC2)c(C(=O)Nc2ccccc2N2CCOCC2)c1 | -51.1 |
| CCn1cc(C(=O)NCCN(CC(C)C)CC(C)C)c(=O)c2cc(S(=O)(=O)N3CCOCC3)ccc21 | -14.1 |
| CCN1CCN(c2ccc(S(=O)(=O)N3CCCCC3)cc2NC(=O)c2cc3ccccc3o2)CC1 | -53.7 |
| O=C(/C=C/c1ccc(S(=O)(=O)N2CCOCC2)cc1)N1CCN(c2ccc(F)cc2)CC1 | -25.6 |
| COc1ccccc1OC(=O)c1ccc2nsnc2c1 | 8.28 |
| CCCCCC(=O)Nc1ccc(N2CCN(CC)CC2)c(Cl)c1 | -71.5 |
| O=C(NC1CCCCCC1)c1cccnc1Sc1ccccc1 | -15.4 |
| CC(C)c1ccccc1OCC(=O)NCC(c1cccs1)N1CCOCC1 (centres unmarked) | -50.2 |
| COc1ccc(C(=O)NCC(=O)OCC(=O)NC(=O)c2ccc(C(C)(C)C)cc2)cc1OC | -23.7 |

| Structure (SMILES) | hERG current change (%, negative = inhibition) at 10uM [%] |
| --- | --- |
| Nc1c(C(=O)NCCN2CCOCC2)c2nc3ccccc3nc2n1-c1ccc2c(c1)OCO2 | -33.5 |
| CCOC(=O)c1ccc(S(=O)(=O)NC2CCCCCCC2)n1C | -12.4 |
| Cc1ccc(CN2CC(C(=O)N(Cc3nnc(-c4ccccc4Cl)o3)C3CC3)CC2=O)cc1 (centres unmarked) | -45.2 |
| C(=N\Nc1nc(N2CCCC2)nc(N2CCCC2)n1)/c1cccnc1 | 6.33 |
| CC1CC(C)CN(C(=O)CCC(=O)Nc2nnc(C3CCCCC3)s2)C1 (centres unmarked) | 14.2 |
| CC1CCCN(C(=O)c2nn(C)c3c2CSc2ccccc2-3)C1 (centres unmarked) | -11.7 |
| CCNC(=O)C1CC(=O)N(c2ccc(Br)cc2)C1 (centres unmarked) | 2.64 |
| CC(=O)c1ccc(N2CCN(C(=O)/C=C/c3cccs3)CC2)cc1 | -25 |
| COc1ccc(CCn2c(=N)c(C(=O)NC3CCCCC3)cc3c(=O)n4ccccc4nc32)cc1 | -79.4 |
| CCCCN(C)CCNC(=O)CN1C(=O)CSc2ccc(S(=O)(=O)N3CCOCC3)cc21 | 2.2 |
| COc1cc(C(=O)OCC(=O)N2CC(C)OC(C)C2)cc(OC)c1OC (centres unmarked) | 33 |
| CCCN(CCC)CC(C)(C)NS(=O)(=O)c1ccc(Cl)cc1 | -17.1 |
| Oc1ccc(Cl)cc1CNCc1ccc(Cl)cc1 | -3.68 |
| Cc1ccc(C(=O)c2ccccc2C(=O)OCC(=O)NCCc2ccc(Cl)cc2Cl)cc1 | -9.96 |
| NNC(=O)CC12CC3CC(C1)CC(n1ncnn1)(C3)C2 | -15.1 |
| O=C1[C@@H]2[C@H](C(=O)N1O)[C@H]1C=C[C@@H]2C1 | -5.3 |
| CCOC(=O)CN1C(=N)N(c2nc(NC(C)C)nc(OC)n2)CC1=O | -13.1 |
| NC(=O)c1ccc(NC(=O)CSc2nnc(-c3ccc4c(c3)OCO4)o2)cc1 | 2.05 |
| COc1ccc(C(Sc2ccccc2)c2ccccc2)cc1OC (centres unmarked) | 7.26 |
| CCc1sc(-c2c(C#N)c(N)nc3c2CCCCCC3)cc1[N+](=O)[O-] | 14 |
| COc1ccc(CC(C)N2CCN(Cc3ccccc3)CC2)c(OC)c1 (centres unmarked) | -75.3 |
| Cc1cc(Cl)ccc1OCCCC(=O)NC1CCN(C)CC1 | -51.2 |

| Structure (SMILES) | hERG current change (%, negative = inhibition) at 10uM [%] |
| --- | --- |
| CC(C)N1C(=O)N(c2cccc(Cl)c2)C(C)(O)CC1(C)C (centres unmarked) | 17.5 |
| CC(=O)Oc1ccc2nc(-c3ccc(Br)o3)oc(=O)c2c1 | 21.5 |
| COc1ccc(CCNC(=O)C2CCCN(Cc3nc(-c4cccc(Cl)c4)oc3C)C2)cc1OC (centres unmarked) | -84.1 |
| O=C(/C=C/c1ccc(S(=O)(=O)N2CCOCC2)cc1)NCc1ccccc1 | -4.31 |
| Cc1c(Br)c([N+](=O)[O-])nn1CC(=O)N1CCN(Cc2ccccc2)CC1 | -56.4 |
| CC(C)c1ccc(NC(=O)CN2C(=O)NC3(CCCC3)C2=O)cc1 | 5.63 |
| CSc1n[nH]c2nc3c(c(=O)n12)C1(CCCCC1)Cc1ccccc1-3 | -13 |
| COC(=O)c1c(NC(=O)c2cccnc2Cl)sc(C(=O)N(C)C)c1C | -6.44 |
| CC(C)c1ccc(N(C(=O)c2csnn2)C(C(=O)NC(C)(C)C)c2ccncc2)cc1 (centres unmarked) | -42.8 |
| Cc1ncoc1C(=O)N1CCCC(C(=O)c2cccc(OC(C)C)c2)C1 (centres unmarked) | 10.3 |
| COc1ccccc1N1CCN(CCC(=O)Nc2cccc(Cl)c2)CC1.Cl | -62.8 |
| CS(=O)(=O)c1ccc2nc(NC(=O)CN3CCN(Cc4ccccc4)CC3)sc2c1 | -39.8 |
| COc1ccc(C(=O)N2CCN(c3ccc([N+](=O)[O-])c(-n4nc(C)cc4C)c3)CC2)cc1 | -78.2 |
| O=C(Nc1sc2c(c1C(=O)O)CCCCC2)c1ccccc1 | 67.4 |
| CCOC(=O)c1c(-c2ccccc2)c2cc(OC)ccc2n1CCCN(C)C.Cl | -72.4 |
| COc1ccc2nc(NC(=O)c3cccs3)sc2c1 | 8.71 |
| Cc1ccc(NC(=O)C2CCCN2C(=O)c2cccs2)cc1C (centres unmarked) | -25.5 |
| COc1cccc(C2C3=C(Nc4[nH]n(-c5ccccc5)c(=O)c42)c2ccccc2C3=O)c1 (centres unmarked) | 9.64 |
| CCOC(=O)COc1c(Br)cc(/C=C2\SC(=O)N(CC(=O)N3CCCC3)C2=O)cc1OC | -24 |
| Cc1cc2oc3ccc(NCCCn4ccnc4)cc3c(=O)c2cc1C | 6.32 |
| Cc1c(C(=O)Nc2ccncc2)sc2nc(-c3ccc(F)cc3)cn12 | -8.24 |
| COc1ccc2c(CC(=O)OCC(=O)Nc3ccc(C)cc3)coc2c1 | -1.56 |

| Structure (SMILES) | hERG current change (%, negative = inhibition) at 10uM [%] |
| --- | --- |
| CCCS(=O)(=O)N1CCCC(C(=O)NCCN(C)Cc2ccccc2)C1 (centres unmarked) | -8.41 |
| CSc1ccc(C(=O)C2CCCN(Cc3cnc(SC)nc3)C2)cc1 (centres unmarked) | -76.4 |
| Cc1c(C(C)O)nnn1-c1nonc1N (centres unmarked) | -2.42 |
| O=C(Nc1nc(-c2ccc3c(c2)OCO3)cs1)C1COc2ccccc2O1 (centres unmarked) | 13.1 |
| Cc1sc2ncnc(N3CCC(C(=O)NCC(=O)Nc4ccc(F)c(F)c4)CC3)c2c1C | -67.2 |
| O=S(=O)(NCc1ccco1)c1cccc2cccnc12 | -22.3 |
| CCOC(=O)c1c(CSc2nc(C)cc(C)c2C#N)n(C)c2cc(Br)c(OC(C)=O)cc12 | 8.76 |
| Cc1c(CCO)sc[n+]1CC(=O)OC12CC3CC(CC(C3)C1)C2.[Cl-] | 19.8 |
| O=C(CCNNC(=O)c1ccncc1)NCc1ccccc1 | 9.98 |
| C#CCNC(=O)C1=C[C@@H](c2ccc(Br)cc2)C[C@@H](OCc2ccc(CO)cc2)O1 | 16.6 |
| Cc1ccc(CC(=O)NC2CCN(Cc3ccccc3)CC2)cc1 | -12.7 |
| CC1=C(C(=O)Nc2ccccn2)C(c2ccccc2Cl)NC(=S)N1 (centres unmarked) | 10.1 |
| CCOc1cc(CNCCc2ccccc2F)ccc1OC.O=C(O)C(=O)O | -42.1 |
| CCN(CC)CCCNC(=O)c1cc2c(Cl)nc3ccccc3c2s1 | -47.1 |
| COc1ccccc1NC(=O)CSc1nc2ccccc2c(=O)n1C | 12.1 |
| O=C(CSc1nnc(-c2cccs2)n1Cc1ccccc1)NCc1ccc2c(c1)OCO2 | -75.8 |
| COc1ccc2ccccc2c1CN1CCN(Cc2ccccc2)CC1 | -2.66 |
| Cc1cc(C)cc(NC(=O)c2ccc(S(=O)(=O)C(F)F)cc2)c1 | -29.7 |
| Cc1c(CNC(=O)C2CC2)c(-n2cccc2)n(Cc2ccccc2)c1C | 27.1 |
| O=C(CC1Sc2ccccc2NC1=O)OCc1cc(=O)oc2cc(O)ccc12 (centres unmarked) | -51.7 |
